For experiment [1], the target named is Nuclear respiratory factor 1 (Homo sapiens) (UniProt Q16656). Briefly: ATG_NRF1_CIS: Attagene CIS-FACTORIAL HepG2 Assay for human Nuclear Respiratory Factor 1 (NRF1) Orphan Gene (AID 2282987). Conditions: HepG2 NRF1 cis-element reporter, Attagene multiplex; actives raise or lower the signal. In outline: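 Transcriptional reporter readout, one component of a 52-endpoint multiplexed HepG2 panel. Exposure 24 h; mRNA detected via RT-PCR and fluorescent capillary electrophoresis; fitting in both directions against DMSO.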

Experiment [2] in a line: ATG_NFI_CIS: Attagene CIS-FACTORIAL HepG2 Assay for human Nuclear Factor I (NFI) (AID 2282989). Conditions: HepG2 cis-regulatory reporter, NFI response element transcription; actives raise or lower the signal. In outline: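 Multiplexed cis-reporter system in human HepG2 cells reports native TF activity as reporter mRNA induction 24 h post-dose. Fragments labelled with 6-FAM, HpaI-digested and resolved by capillary electrophoresis; activity fitted both directions versus DMSO.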

Experiment [3] addresses Myc proto-oncogene protein (Homo sapiens) (UniProt P01106). Briefly: ATG_Myc_CIS: Attagene CIS-FACTORIAL HepG2 Assay for human Myelocytomatosis (Myc) Proto-Oncogene Transcription Factor (AID 2282990). To be noted: HepG2, Attagene cis-reporter transcription factor activity; actives raise or lower the signal. An outline of the steps:
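Fluorescence intensity of reporter-specific cDNA fragments, separated by capillary electrophoresis, gives the signal. Transfected HepG2 cells carrying cis-promoter reporter constructs are incubated with compound for 24 h; DMSO serves as baseline.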

Experiment [4] is described as follows: ATG_NRF2_ARE_CIS: Attagene CIS-FACTORIAL HepG2 Assay for human Nuclear Factor Erythroid 2 Related Factor 2 (NFR2) response to Antioxidant Response Elements (ARE) (AID 2282992).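 On AC50: reporter mRNA level measured by RT-PCR and capillary electrophoresis fluorescence.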 To be noted: HepG2 Attagene ARE/NRF2 reporter, transcription factor activity; actives raise or lower the signal. An outline of the steps: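 HepG2 cells transiently transfected with multiplexed cis-regulated reporter transcription units measure endogenous transcription factor activity. Reporter mRNA at 24 h is quantified by RT-PCR, fluorescent labelling and capillary electrophoresis, with bidirectional fitting relative to DMSO.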

A short description of experiment [5]: ATG_Oct_MLP_CIS: Attagene CIS-FACTORIAL HepG2 Assay for human Octamer-Binding Transcription Factor (Oct) (AID 2282993). To be noted: HepG2 Attagene cis-factorial Oct reporter, mRNA; actives raise or lower the signal. In outline: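 After 24 h compound exposure, transfected HepG2 cells were lysed for total RNA; reporter-specific cDNA was PCR-amplified, fluorescently labelled and sized by capillary electrophoresis. Bidirectional curve fitting used DMSO as baseline.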

Experiment [6] can be described thus: BSK_3C_TissueFactor: BioMAP Diversity Plus: 3C Assay for Tissue Factor Biomarker Activity (AID 2282997). Conditions: BioMAP 3C HUVEC, tissue factor biomarker readout; actives raise or lower the signal. An outline of the steps: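 Human vascular primary cells (umbilical vein endothelium) received test chemical; Tissue Factor was determined by ELISA at 24 h, and both gain and loss of signal versus DMSO were fitted.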

Experiment [7] has as its target Cellular tumor antigen p53 (Homo sapiens) (UniProt P04637). As to the kind of experiment: ATG_p53_CIS: Attagene CIS-FACTORIAL HepG2 Assay for human p53 Transcription Factor (AID 2282994). Conditions: HepG2 p53 cis-element reporter, Attagene mRNA; actives raise or lower the signal. An outline of the steps: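 HepG2 cells transiently transfected with multiplexed cis-regulated reporter transcription units read endogenous TF activity. After 24 h compound exposure, reporter mRNA was quantified by RT-PCR, fluorescent labelling, HpaI digestion and capillary electrophoresis; bidirectional fits versus DMSO baseline.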

A short description of experiment [8]: BSK_3C_uPAR: BioMAP Diversity Plus: 3C Assay for Urokinase-type plasminogen activator receptor (uPAR) Biomarker Activity (AID 2282998). To be noted: BioMAP 3C HUVEC, uPAR biomarker ELISA; actives raise or lower the signal. An outline of the steps: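 Values derive from bidirectional curve fitting relative to DMSO, which served as baseline of activity. uPAR was measured by ELISA in human umbilical vein endothelial primary cultures 24 h after compound addition.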
(In general: In an ELISA, binding on a coated surface is turned into a signal by an enzyme label.)

The nature of experiment [9]: ATG_NF_kB_CIS: Attagene CIS-FACTORIAL HepG2 Assay for human Nuclear Factor Kappa B (NF-kB) (AID 2282991). To be noted: HepG2 Attagene cis-factorial NF-kB reporter mRNA; actives raise or lower the signal. In outline:
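HepG2, transient multi-reporter transfection, cis promoter elements (endogenous TFs). 24 h exposure. Total RNA → RT → PCR → 6-FAM label → HpaI → CE. Gain/loss vs DMSO.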

The nature of experiment [10]: BSK_3C_VCAM1: BioMAP Diversity Plus: 3C Assay for Vascular cell adhesion molecule 1 (VCAM1) Biomarker Activity (AID 2282999). Conditions: BioMAP 3C HUVEC, VCAM1 ELISA, cytokine-stimulated; actives raise or lower the signal. An outline of the steps:
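Human umbilical vein endothelial cells (3C system), biomarker read by ELISA 24 h after dosing; bidirectional fit against DMSO baseline. Cytotoxicity tracked by SRB total-protein staining in parallel cultures at biomarker time.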

Values joined by “and” are separate entries in the source; they are usually repeats but may differ in a detail not shown here. Equal entries are not always repeated. Where a structure was tested more than once in an assay, its records may differ in their call. Active and inactive are the calls of the source. How the source made its calls: active means hit-call score of the fitted dose curve at least 0.9, where 1 is the maximum; inactive means score below 0.9.

As usually defined, the AC50 is the midpoint of the concentration-response curve, whichever way the signal moves.

Myc proto-oncogene protein (Homo sapiens), sequence (P01106 whole entry, looked up, the tested form may be a part): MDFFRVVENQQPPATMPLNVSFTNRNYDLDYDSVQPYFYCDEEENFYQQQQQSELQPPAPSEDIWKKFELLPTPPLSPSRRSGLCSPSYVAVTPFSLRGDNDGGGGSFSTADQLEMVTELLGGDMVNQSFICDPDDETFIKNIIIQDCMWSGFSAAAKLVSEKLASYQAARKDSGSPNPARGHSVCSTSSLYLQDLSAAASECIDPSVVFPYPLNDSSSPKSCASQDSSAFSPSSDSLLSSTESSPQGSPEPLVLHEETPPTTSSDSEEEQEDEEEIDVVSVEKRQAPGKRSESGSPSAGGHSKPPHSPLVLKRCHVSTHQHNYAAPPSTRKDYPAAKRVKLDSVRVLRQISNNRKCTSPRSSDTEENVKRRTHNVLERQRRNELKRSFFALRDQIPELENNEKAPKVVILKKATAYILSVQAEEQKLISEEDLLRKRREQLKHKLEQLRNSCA
Cellular tumor antigen p53 (Homo sapiens), sequence (P04637 whole entry, looked up): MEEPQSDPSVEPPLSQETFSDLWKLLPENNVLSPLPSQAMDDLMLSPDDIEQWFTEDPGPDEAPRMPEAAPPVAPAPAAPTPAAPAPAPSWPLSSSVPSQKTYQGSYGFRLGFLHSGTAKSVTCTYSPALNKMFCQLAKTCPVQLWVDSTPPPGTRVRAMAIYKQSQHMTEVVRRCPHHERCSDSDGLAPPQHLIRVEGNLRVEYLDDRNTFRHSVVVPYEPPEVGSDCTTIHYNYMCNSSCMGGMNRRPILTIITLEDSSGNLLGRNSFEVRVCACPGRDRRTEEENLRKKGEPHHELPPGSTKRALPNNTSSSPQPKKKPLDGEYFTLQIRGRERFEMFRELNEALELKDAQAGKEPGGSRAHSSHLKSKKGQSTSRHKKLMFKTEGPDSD
Nuclear respiratory factor 1 (Homo sapiens), sequence (Q16656 whole entry, looked up): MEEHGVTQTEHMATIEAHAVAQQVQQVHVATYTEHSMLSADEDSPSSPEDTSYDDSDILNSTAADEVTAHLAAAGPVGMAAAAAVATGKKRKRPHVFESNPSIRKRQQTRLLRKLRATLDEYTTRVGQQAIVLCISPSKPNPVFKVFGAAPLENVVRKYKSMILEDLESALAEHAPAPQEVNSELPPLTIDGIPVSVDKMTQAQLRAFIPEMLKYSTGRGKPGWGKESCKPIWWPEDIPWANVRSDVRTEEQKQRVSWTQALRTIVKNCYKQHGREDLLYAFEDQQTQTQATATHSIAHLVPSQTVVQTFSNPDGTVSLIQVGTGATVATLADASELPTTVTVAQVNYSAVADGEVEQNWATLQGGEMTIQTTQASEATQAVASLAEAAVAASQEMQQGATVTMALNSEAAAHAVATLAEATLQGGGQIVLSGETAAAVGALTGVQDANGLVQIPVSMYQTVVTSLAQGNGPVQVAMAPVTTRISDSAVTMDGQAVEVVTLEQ

As to `O=[N+]([O-])c1cc(C(F)(F)F)c(Cl)c([N+](=O)[O-])c1Nc1ncc(C(F)(F)F)cc1Cl`, the AC50 in experiment [1] is 21.5 µM (active); in [4] it was 2.7 µM (active); in experiment [6], 1.16 µM (active) and 2.68 µM (active). Also, the molecule was called inactive in experiment [1], in [2], in experiment [3], in experiment [4] and in experiment [5].

Turning to `C#CC(C)(C)NC(=O)c1cc(Cl)cc(Cl)c1`, the molecule was classed as inactive in experiment [1], in experiment [2], in experiment [3], in [7], in experiment [6] and in experiment [8]. Moreover, the AC50 in experiment [4] is 22 µM (active); in [5] it was 30.6 µM (active).

On to `CC(C)=CC1C(C(=O)OCN2C(=O)C3=C(CCCC3)C2=O)C1(C)C` (stereo unspecified), for which the call in [1], in experiment [2], in [3] and in [7] was inactive. In addition, the AC50 in [4] was 16.2 µM (active); in [5], 35.4 µM (active); in [6] it was 12.7 µM (active); in experiment [8] it was 15.5 µM (active).

In the case of `CCOP(=S)(OCC)Oc1ccc2c(C)c(Cl)c(=O)oc2c1`, the molecule was called inactive in [1], in [2], in experiment [3], in [5], in experiment [7] and in experiment [6]. Moreover, the AC50 in [4] was 2.75 µM (active).

Consider `CSC1=N[C@@](C)(c2ccccc2)C(=O)N1Nc1ccccc1`, for which the result in [1], in experiment [2], in [3] and in experiment [7] was inactive. In addition, the concentration at half-maximal activity (AC50) in experiment [4] was 4.24 µM (active); in experiment [5] it was 10.7 µM (active); in [6], 1.68 µM (active).

Regarding `CC1=NNC(=O)N(/N=C/c2cccnc2)C1`, the molecule was called inactive in experiment [1], in [2], in experiment [3], in [4], in experiment [5] and in [7]. The result in experiment [6] was inactive.

As for `CNC(=O)ON=C(SC)C(=O)N(C)C`, the result in experiment [1], in experiment [2], in experiment [3], in [7], in experiment [6] and in [8] was inactive. Besides, the figures for the AC50 in [4] and in [5] were 24.9 µM (active) and 18.9 µM (active), respectively.

As to `CC(Oc1cccc(Cl)c1)C(=O)O` (stereo unspecified), the outcome in experiment [1], in experiment [2], in experiment [3], in [4], in [5] and in experiment [7] was inactive. Besides, in experiment [6], the result was inactive.

As for `CCC(=NOC/C=C/Cl)C1=C(O)CC(C2CCOCC2)CC1=O` (stereo unspecified), the result in [1], in experiment [2], in [3], in experiment [4], in experiment [5] and in experiment [7] was inactive. The outcome in [6] was inactive.

`CCCSP(=O)(OCC)Oc1ccc(Br)cc1Cl` (stereo unspecified): the result in [1], in [2], in experiment [3], in experiment [9], in [7] and in experiment [6] was inactive. Also, the result in [8] was inactive. Also, the AC50 is 2.73 µM (active) in [4] and 2.03 µM (active) in experiment [5].

For the molecule `COc1cccc(C(=O)NN(C(=O)c2cc(C)cc(C)c2)C(C)(C)C)c1C`, the molecule was classed as inactive in experiment [1], in experiment [2], in [3], in experiment [4], in experiment [5] and in experiment [7]. Moreover, the result in experiment [6] and in experiment [8] was inactive.

On to `CCCCOC(=O)c1ccccc1C(=O)O`, for which the outcome in [1], in [2], in experiment [3], in [4], in [5] and in experiment [7] was inactive. The outcome in experiment [6] was inactive.

On to `CSc1nnc(C(C)(C)C)c(=O)n1N`, for which the result in [1], in experiment [2], in [3], in [9], in experiment [4] and in [5] was inactive. Also, the molecule was called inactive in experiment [7], in experiment [6], in experiment [8] and in [10].

In the case of `CON=C(C(=O)OC)c1ccccc1CON=C(C)c1cccc(C(F)(F)F)c1`, the result in [1], in [2], in [3], in [7] and in experiment [6] was inactive. The values for the AC50 in [4] and in experiment [5] were 15.7 µM (active) and 13.5 µM (active), respectively.

In the case of `CN1COCN(Cc2cnc(Cl)s2)C1=N[N+](=O)[O-]`, the result in experiment [1], in experiment [2], in experiment [3], in [4], in [5] and in experiment [7] was inactive. In addition, the outcome in [6] was inactive.

In the case of `CC(=NC#N)N(C)Cc1ccc(Cl)nc1`, the molecule was called inactive in experiment [1], in experiment [2], in [3], in [9], in experiment [4] and in [5]. Besides, the outcome in experiment [7] and in experiment [6] was inactive.

Turning to `S=C1NCCN1`, the molecule was classed as inactive in experiment [1], in [2], in experiment [3], in [4], in experiment [5] and in experiment [7]. For the same molecule, the outcome in [6] was inactive.

Regarding `CC[C@H](C)[C@H]1O[C@]2(C=C[C@@H]1C)C[C@@H]1C[C@@H](C/C=C(\C)[C@@H](O[C@H]3C[C@H](OC)[C@@H](O[C@H]4C[C@H](OC)[C@@H](NC)[C@H](C)O4)[C@H](C)O3)[C@@H](C)/C=C/C=C3\CO[C@@H]4[C@H](O)C(C)=C[C@@H](C(=O)O1)[C@]34O)O2`, the molecule was classed as inactive in experiment [1], in experiment [2], in [3], in [4], in experiment [5] and in experiment [7]. Also, the result in experiment [6] was inactive.

For the molecule `CCCCOC(=O)[C@@H](C)Oc1ccc(Oc2ccc(C#N)cc2F)cc1`, the result in [1], in experiment [2], in experiment [3], in experiment [4], in experiment [5] and in [7] was inactive. In addition, the outcome in experiment [6], in experiment [8] and in experiment [10] was inactive.

For the origin of these results see PubChem BioAssay (EPA / NIEHS).
